TDP1 cell CPT: growth inhibition of DT40 Tdp1-/-;hTDP1 cells with camptothecin (screen for TDP1 inhibitors) | AID 686979 | Potency, µM (top dose mostly 46.2 µM), inactives show at the highest dose activity change, negative = growth inhibition, actives largely listed as inhibitors | chicken DT40 Tdp1-/-;hTDP1 cells + 20 nM CPT, ATP luminescence, 48 h | actives 12% (n = 420,000); further: potency means the concentration at half of the fitted maximal effect; nearly all actives have a fitted effect of over 55% in size
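Chicken DT40 Tdp1-/- cells stably complemented with human TDP1 were seeded at 400 cells/well in medium containing 20 nM camptothecin, exposed to pin-transferred compounds, and grown at 37 °C for at least 48 hr. Viability was read as ATP luminescence.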
DT40 TDP1 no CPT: qHTS for Inhibitors of human tyrosyl-DNA phosphodiesterase 1 (TDP1): qHTS in cells in absence of CPT; actives 15% (n = 420,000); Potency, µM (doses to about 46.2 µM), for inactives: at the top dose activity change, negative = growth inhibition, hits mostly inhibitors; AID 686978, 2013; DT40 Tdp1-/- hTDP1 cells, no CPT, ATP luminescence, 48 h; further: potency means the concentration at half of the fitted maximal effect; nearly all actives have a fitted effect of over 55% in size
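Compound effects on proliferation are scored in DT40 Tdp1-/-;hTDP1 cells in the absence of CPT. ATP levels (CellTiter-Glo luminescence) are recorded after a ≥48 hr, 37 °C incubation.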
TDP1 inh: blocks human tyrosyl-DNA phosphodiesterase 1; Q9NUW8; recombinant TDP1, AlphaScreen DNA substrate cleavage; Potency, µM (top dose mostly 130 µM), inactives show at the highest dose activity change, negative = inhibition, hits mostly inhibitors; actives 0.28% (n = 350,000); AID 485290; further: potency means the concentration at half of the fitted maximal effect; nearly all actives have a fitted effect of over 40% in size
Target sequence (Q9NUW8 whole entry, looked up): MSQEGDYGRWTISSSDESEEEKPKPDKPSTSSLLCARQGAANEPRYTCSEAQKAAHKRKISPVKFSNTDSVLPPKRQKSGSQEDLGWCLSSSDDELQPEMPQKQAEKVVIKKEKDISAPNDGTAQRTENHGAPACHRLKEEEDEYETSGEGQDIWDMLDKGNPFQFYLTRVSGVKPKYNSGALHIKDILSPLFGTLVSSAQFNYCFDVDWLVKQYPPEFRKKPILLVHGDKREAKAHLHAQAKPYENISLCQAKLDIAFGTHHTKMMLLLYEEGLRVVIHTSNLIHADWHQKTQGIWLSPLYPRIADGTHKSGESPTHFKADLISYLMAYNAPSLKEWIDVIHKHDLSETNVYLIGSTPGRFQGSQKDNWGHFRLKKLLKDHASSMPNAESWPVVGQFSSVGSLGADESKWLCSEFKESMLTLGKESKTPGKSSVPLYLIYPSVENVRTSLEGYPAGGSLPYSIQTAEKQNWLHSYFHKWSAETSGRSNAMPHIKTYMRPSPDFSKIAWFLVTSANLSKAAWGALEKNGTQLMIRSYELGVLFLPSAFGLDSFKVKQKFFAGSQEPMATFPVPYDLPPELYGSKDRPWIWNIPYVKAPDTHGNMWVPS
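Here, a 5' biotin and 3' phosphotyrosine-FITC DNA oligonucleotide reports Tdp1 activity: intact substrate bridges AlphaScreen beads, while cleavage leaves a 3' phosphate and drops signal. All incubations at room temperature.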
ELG1 DNA repair: ELG1-dependent DNA repair inhibition; actives 2.3% (n = 330,000); Potency, µM (titrated, usually from 46.1 µM), for inactives: top-dose activity change, negative = inhibition, most hits filed as inhibitors; HEK293T ELG1-luciferase reporter, luminescence, 16 h; DNA damage induced by 5-fluorouridine; further: potency means the concentration at half of the fitted maximal effect; nearly all actives have a fitted effect of over 55% in size
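In this reporter screen, reduction of luminescence relative to DMSO vehicle indicated activity. Compounds and 5-fluorouridine were added together to 2,000 cells per well, incubated for 16 hr at 37 °C, then developed with ONE-Glo.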
IL-1B inflam inh: inhibitors of inflammasome signaling (IL-1 beta secretion); THP-1 LPS/ATP IL-1B secretion, AlphaLISA, 16 h; active compounds read low; actives 4.7% (n = 360,000); activity change, % at 57.5 µM; in the data active means activity change below about -50%; inconclusive means mostly about -30% to -49%
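Secreted IL-1B measured by AlphaLISA bead assay after 16 h compound exposure of THP-1 cells; compounds (final up to 57.5 uM) added 1 h before LPS (250 ng/mL) and ATP (1.25 mM) stimulation; lower signal means less secretion.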
Giardia kill: Giardia lamblia killing; AID 540267; activity change, % at 7.66 µM, hits read low; Giardia lamblia trophozoite viability; actives 0.15% (n = 340,000); in the data active means activity change below about -80%; inconclusive means between about -30% and that limit;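 further: parasites exposed to compound for two days anaerobically before the ATP read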
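Giardia lamblia trophozoites (100 cells/well) were incubated with compounds for 48 h at 37 deg C under anaerobic conditions. Viability was read as ATP content by one-step luminescence after 15-30 min at room temperature.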
The depositor's hits bear a star; i = inactive; u = inconclusive; x = no result shown; [ ] = dose if it differs, or a comment. An excerpt weighted towards active compounds, which were near 19% of everything screened. Unless noted, the call rests on the fitted dose curve; in most records, active means well fitted curve in the direction sought with a large enough effect; inconclusive means small, poorly fitted or top-dose-only effect, or another doubt; inactive means no such curve, though single readings can be large; an effect the other way counts as inactive or inconclusive. On the % scale 0 is the no-effect control and ±100 the full control effect.

SMILES	TDP1 cell CPT	DT40 TDP1 no CPT	TDP1 inh	ELG1 DNA repair	IL-1B inflam inh	Giardia kill
CCOC(=O)CNC(=O)CSc1nnc(NC(=O)c2ccc3c(c2)OCO3)s1	-11%	-18%	2%	u	i	u
CN(C)CCN(Cc1cccs1)S(=O)(=O)c1csc(C(N)=O)c1	8%	17%	0%	u	-3	-2
CNc1ncnc2c1ncn2[C@H]1C[C@H](O)[C@@H](CO)O1	u	7.3µM*	9%	x	x	x
CC(C)c1nnc(NC(=O)Cc2ccc(Br)cc2)s1	1%	3%	1%	2%	21	-2
CC(C)Oc1cccc(-c2cc(C(=O)N3CCN(S(C)(=O)=O)CC3)c3ccccc3n2)c1	u	10µM*	9%	u	11	-8
C/C(=N\NC(=O)c1nnn(-c2nonc2N)c1C(C)C)c1cc(C)sc1C	u	u	3%	1%	-10	-17
OC(CCCN1CCCCC1)(c1ccccc1)c1ccc(C(F)(F)F)cc1 (stereo not drawn)	u	18µM*	x	x	-22	1
COc1ccc(-c2csc(NC(=O)c3ccccc3NS(=O)(=O)c3ccc(F)c(F)c3)n2)cc1	2.3µM*	2.6µM*	8%	u	-68*	-22
CNc1nc2c(N)ncnc2n1[C@H]1O[C@@H](CO)[C@H](O)[C@@H]1O	u	u	x	u	-13	-3
CCN(C(=O)CSc1nnc(Cn2nnc3ccccc32)o1)c1nc(-c2ccccc2)cs1	23µM*	u	0%	18µM*	-5	-4
O=C(/C=C/c1ccc(S(=O)(=O)N2CCOCC2)cc1)Nc1cc(F)ccc1F	u	21µM*	1%	u	-55*	3
O=C(NCc1nc2ccccc2[nH]1)C1=C[C@H](c2csc3ccccc23)C[C@H](OCc2ccc(CO)cc2)O1	u	15µM*	5%	u	-29	-5
COc1cccc(/C=C/C(=O)OCC(=O)Nc2cc(C(F)(F)F)ccc2Cl)c1	7%	-24%	-1%	22%	0	16
O=C(Cc1cn(Cc2cccc(Cl)c2)c2ccccc12)N1CCCCCC1	u	u	2%	16%	-65*	-3
CCOC(=O)c1oc2c(c1C)-c1nn(Cc3ccc(Cl)cc3)cc1CC2	16µM*	21µM*	5%	x	x	x
CC(C)(C)c1ccc(C(=O)NNC(=S)NCc2ccco2)cc1	u	23µM*	10%	15%	15	-15
Cc1ccc2c(c1)c1c(n2CC(O)Cn2nc(C)c(Br)c2C)CCCC1 (stereo not drawn)	u	16µM*	0%	-20%	-21	6
COc1ccc2c(C)cc3nncn3c2c1	19%	7%	5%	u	-6	-2
CN(C)c1ccc(NC(=O)Nc2cccc(Cl)c2)cc1	-15%	u	10%	u	u	-23
CC(=O)c1ccc(S(=O)(=O)N(Cc2cc3cc4c(cc3[nH]c2=O)OCCO4)CC2CCCO2)cc1 (stereo not drawn)	-29%	11µM*	3%	u	-11	14
CNC(=O)COC(=O)c1cc(-c2ccco2)nc2ccccc12	15µM*	u	x	5%	17	22
CCN(CC(=O)NCCc1ccc(S(N)(=O)=O)cc1)Cc1nc2ccccc2c(=O)[nH]1	21µM*	u	4%	3%	15	-2
CC1=C(/C=C/C(C)=C/C=C/C(C)=C/C=C/C=C(C)/C=C/C=C(C)/C=C/C2=C(C)C(=O)CCC2(C)C)C(C)(C)CCC1=O	-13%	-19%	4%	x	x	x
COc1ccc(-c2nnc(SCc3ccccn3)n2C)cc1	29µM*	u	1%	u	11	-16
C#CCNC(=O)C[C@@H]1C[C@@]2(C(=O)OCC)CCCC=C2N(Cc2cccc3ccccc23)C1=O	u	u	x	x	43	x
SMILES	TDP1 cell CPT	DT40 TDP1 no CPT	TDP1 inh	ELG1 DNA repair	IL-1B inflam inh	Giardia kill
CCCCC[C@H]1CN(CCCC)C(=O)[C@@H]1CC(=O)NCc1ccc(OC)cc1	u	u	x	-5%	-21	16
Cc1c(F)cccc1NC(=O)CCC(=O)O	-5%	-11%	0%	10%	5	21
CN(C)c1ccc(C(c2ccc(N(C)C)cc2)C(O)c2ccccc2)cc1 (stereo not drawn)	u	u	x	x	-55*	6
COc1ccccc1OCC(=O)Nc1ccncc1	-23%	u	1%	-5%	16	27
O=C(Nc1nc2ccccc2[nH]1)c1ccccc1OC(F)F	1%	u	0%	u	17	u
CCCCOc1ccc(C(O)(CCN2CCOCC2)c2ccccc2)cc1 (stereo not drawn)	u	u	x	-1%	2	-13
O=C(Nc1cccc2ncccc12)c1ccc(Br)c([N+](=O)[O-])c1	u	u	7%	-4%	-108*	-11
NS(=O)(=O)c1ccc(NC(=O)COc2ccc(C(=O)c3ccc(F)cc3)cc2)cc1	u	12µM*	x	u	u	4
COc1ccccc1NC(=O)c1cc(C)oc1C	7%	-12%	-1%	1%	-13	-5
Cc1c(Cl)cccc1NC(=S)NC1CCN(Cc2ccccc2)CC1	u	u	0%	-18%	-73*	15
Cc1[nH]nc2c1C(C1CC=CCC1)C(C#N)=C(N)O2 (stereo not drawn)	21µM*	u	2%	-3%	-112*	-13
O=[N+]([O-])c1ccc(C[n+]2ccccc2)cc1	-10%	-2%	-3%	8%	14	36
O=C(NCCc1ccc(F)cc1)c1cccc(NC(=O)c2ccccc2)c1	u	u	5%	u	u	-2
Cc1c(N=Nc2c(-c3ccc([N+](=O)[O-])cc3)[nH]n(C(N)=S)c2=O)cccc1[N+](=O)[O-]	2.9µM*	2.9µM*	3%	2.1µM*	u	-16
COc1ccc(OC)c(Nc2c3c(nc4ccccc24)CCC3)c1	0.73µM*	0.58µM*	9%	u	-75*	10
CCCC(=O)N1CCN(c2ccc(NC(=O)c3cccs3)cc2Cl)CC1	-25%	-16%	-4%	7.3µM*	-84*	-1
NSc1nc(N)c2nc(-c3ccccc3)c(-c3ccccc3)nc2n1	u	26µM*	5%	2%	-51*	3
CO/C(N)=C(\C#N)N=Cc1ccccc1Cl	17%	0%	1%	u	-8	-1

Screens (PubChem BioAssay)
